Giardia FBPA inh: qHTS Assay for Inhibitors of Fructose-1,6-bisphosphate Aldolase from Giardia Lamblia | Potency, µM (doses to about 59.6 µM), for the others: at the top dose activity, negative = inhibition, hits mostly inhibitors | purified Giardia FBPA | 290,000 tested, 0.71% active | A8B2U2; also: potency is read from the fitted curve at half-maximal effect; % is scaled to controls: 0 for no effect and ±100 for the full control effect; nearly all actives have a fitted effect of over 55% in size
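40 nM FBPA preincubated 10 min at RT with compound (up to 57.5 uM final), then substrate plus GAPDH/TPI/NAD/arsenate coupling and diaphorase/resazurin added. Fluorescence read after 20 min at RT, 525/598 nm.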
LmPK inh: qHTS Assay for Inhibitors of Leishmania Mexicana Pyruvate Kinase (LmPK) | purified LmPK, Kinase-Glo ATP luminescence, 1 h | Potency, µM (titrated, usually from 57.5 µM), without a hit: at the top dose activity change, negative = inhibition, hits mostly inhibitors | 290,000 tested, 0.37% active; also: potency is read from the fitted curve at half-maximal effect; % is scaled to controls: 0 for no effect and ±100 for the full control effect
Target sequence (Q27686 whole entry, looked up): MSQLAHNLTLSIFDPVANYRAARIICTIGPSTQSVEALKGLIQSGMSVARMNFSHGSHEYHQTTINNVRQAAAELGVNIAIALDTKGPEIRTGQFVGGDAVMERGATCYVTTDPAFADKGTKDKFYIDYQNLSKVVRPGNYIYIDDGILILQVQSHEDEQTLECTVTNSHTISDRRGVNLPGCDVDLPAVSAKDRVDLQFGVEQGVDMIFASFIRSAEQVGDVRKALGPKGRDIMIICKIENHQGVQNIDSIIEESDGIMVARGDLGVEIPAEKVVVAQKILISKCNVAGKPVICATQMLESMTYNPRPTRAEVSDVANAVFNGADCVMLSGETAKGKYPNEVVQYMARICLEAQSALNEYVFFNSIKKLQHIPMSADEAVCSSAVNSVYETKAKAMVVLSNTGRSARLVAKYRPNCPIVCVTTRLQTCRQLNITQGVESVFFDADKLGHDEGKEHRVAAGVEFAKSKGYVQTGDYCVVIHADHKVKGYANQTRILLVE
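0.1 nM LmPK, 0.5 mM PEP, 0.1 mM ADP; 50 mM imidazole pH 7.2, 7 mM MgCl2, 50 mM KCl; 1 h RT. Kinase-Glo luminescence readout, normalized to no-enzyme (full inhibition) and uninhibited wells.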
CHX counter: Cycloheximide Counterscreen for Small Molecule Inhibitors of Shiga Toxin. max response, %. AID 2314, 2010. 300,000 tested, 12% active. cell reporter, cycloheximide protein synthesis inhibition counterscreen; in the data active = max response mostly above about 13%, no sharp cut-off; inactive = mostly below about 14%; also: read at 38.3 µM for the half of the compounds with a filed dose; 0% is about no effect
TbPYK inhibitor: qHTS of Trypanosoma Brucei Inhibitors. 410,000 tested, 0.12% active. AID 624173, 2012. Potency, µM (top dose mostly 76.8 µM), without a hit: at the top dose activity, negative = inhibition, usual class: inhibitors. pyruvate kinase (Trypanosoma brucei), Q57TT1. TbPYK enzyme, Kinase-Glo Plus ATP luminescence, 45 min; also: potency is read from the fitted curve at half-maximal effect; % is scaled to controls: 0 for no effect and ±100 for the full control effect; nearly all actives have a fitted effect of over 50% in size
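ADP (130 uM final) triggers the TbPYK reaction after compound addition; incubation is 45 min at room temperature. Kinase-Glo Plus is then added and luminescence imaged. Normalized data are fitted to concentration-effect curves.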
Shiga toxin inh: A qHTS for Small Molecule Inhibitors of Shiga Toxin; Vero cells, Shiga toxin protein synthesis inhibition reporter; 290,000 tested, 9.2% active; inhibition, % at 38.7 µM; in the data active = inhibition mostly above about 28%, no sharp cut-off; inactive = mostly below about 43%; also: 0% is about no effect
Sm TGR inh: qHTS Assay for the Inhibitors of Schistosoma Mansoni Peroxiredoxins; 360,000 tested, 3% active; purified TGR, DTNB reduction, TNB absorbance 405 nm; Potency, µM (doses to about 114 µM), for inactives: at the top dose activity change, negative = inhibition, actives largely listed as inhibitors; AID 485364, 2010; also: potency is read from the fitted curve at half-maximal effect; % is scaled to controls: 0 for no effect and ±100 for the full control effect; nearly all actives have a fitted effect of over 60% in size
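Kinetic colorimetric format: TGR-catalysed, NADPH-driven DTNB reduction monitored via TNB absorbance. Enzyme dispensed at 20 nM; compound exposure 15 min at room temperature before reaction start.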
Active calls of the source: *; [ ] = another dose, or the depositor's remark. Only a selection was taken, and hits are over-represented in it overall. Unless noted, calls follow the shape of the dose curve; as a rule, active = well fitted curve in the direction sought with a large enough effect; inconclusive = small, poorly fitted or top-dose-only effect, or another doubt; inactive = no such curve, though single readings can be large; an effect the other way counts as inactive or inconclusive.

Cc1ccccc1-c1nc2cc(Cl)ccc2c(=O)o1 was read as Giardia FBPA inh -1%, LmPK inh -4%, CHX counter 7, TbPYK inhibitor -2%, Shiga toxin inh 2 and Sm TGR inh -4%.
COc1ccc(NC2CCCN(C(=O)CCCN3CCCCC3=O)C2)cc1 (configuration not stated) was read as Giardia FBPA inh -16%, LmPK inh -3%, CHX counter -3, TbPYK inhibitor -1%, Shiga toxin inh -2 and Sm TGR inh -18%.
Screening COC(=O)c1sccc1-c1ccc(C(=O)Nc2cccc(Cl)c2)o1 returned Giardia FBPA inh -1%, LmPK inh 5%, CHX counter 15, TbPYK inhibitor 2%, Shiga toxin inh 51* and Sm TGR inh 5%.
`Cc1ccc(C)c(NC(=O)c2cc(=O)c3ccccc3o2)c1` gave Giardia FBPA inh -4%, LmPK inh -1%, CHX counter 33*, TbPYK inhibitor -1%, Shiga toxin inh 17 and Sm TGR inh -3%.
CN(Cc1ccccc1)C(=O)c1nc[nH]c1C(=O)N1CCc2ccccc2C1 was read as TbPYK inhibitor -1% and Sm TGR inh 35µM*.
N#CC1=C(N)Oc2cc3ccccc3cc2C1c1cccnc1 (configuration not stated) was read as Giardia FBPA inh -17%, LmPK inh 3%, CHX counter -7, TbPYK inhibitor -5%, Shiga toxin inh -12 and Sm TGR inh inconclusive.
COc1ccc(NC(=O)COC(=O)C2=COCCO2)cc1OC was read as Giardia FBPA inh 3%, LmPK inh 0%, CHX counter 8, TbPYK inhibitor 2%, Shiga toxin inh -4 and Sm TGR inh 1%.
O=C(CCSc1nc2ccccc2o1)N1CCOCC1 was read as Giardia FBPA inh 0%, LmPK inh 1%, CHX counter 32*, TbPYK inhibitor -2%, Shiga toxin inh 56* and Sm TGR inh -2%.
`Cc1cccc(C(=O)NNC(=O)c2ccccc2[N+](=O)[O-])c1` gave Giardia FBPA inh -10%, LmPK inh -2%, CHX counter -4, TbPYK inhibitor -12%, Shiga toxin inh -8 and Sm TGR inh 3%.
`O=C(Nc1ccccc1)N1CCOCC1` gave Giardia FBPA inh 1%, LmPK inh 2%, CHX counter -2, TbPYK inhibitor 2%, Shiga toxin inh -10 and Sm TGR inh 7%.
Screening O=C(CNC(=O)c1cccs1)c1ccc([N+](=O)[O-])cc1 returned Giardia FBPA inh -5%, LmPK inh -1%, CHX counter 23*, TbPYK inhibitor 0%, Shiga toxin inh 92* and Sm TGR inh -14%.
For COc1cccc(OCc2cc(C(=O)NC(C)c3cnn(C)c3C)no2)c1 (configuration not stated) the results were Giardia FBPA inh 15%, LmPK inh 2%, CHX counter 27*, TbPYK inhibitor 13%, Shiga toxin inh 59* and Sm TGR inh -12%.
Screening NC(=O)c1ccccc1NC(=O)/C=C/c1cccc(Cl)c1 returned Giardia FBPA inh 0%, LmPK inh 0%, CHX counter 45*, Shiga toxin inh 118* and Sm TGR inh 12%.
For COC(=O)CCCC1=CC2=CC(=O)C(C)(OC(=O)c3cnc4ccccc4n3)C(=O)C2=CO1 (configuration not stated) the results were Giardia FBPA inh -10%.
For COc1cccc(CC(=O)Nc2nc3ccccc3[nH]2)c1 the results were Giardia FBPA inh 0%, LmPK inh 3%, CHX counter 24*, TbPYK inhibitor 6% and Shiga toxin inh 65.
O=C1NC(c2ccccc2Cl)Nc2ccccc21 (configuration not stated) was read as Giardia FBPA inh -2%, LmPK inh 3%, CHX counter -4, TbPYK inhibitor -2%, Shiga toxin inh -27 and Sm TGR inh -6%.
CC(=O)Nc1ncc2c(n1)CC(c1ccco1)CC2=O (configuration not stated) was read as Giardia FBPA inh -18%, LmPK inh 5%, CHX counter -2, TbPYK inhibitor 1%, Shiga toxin inh -5 and Sm TGR inh -27%.
For COC(=O)C1=NOC2(C=C(Br)C(OC)=C(Br)C2=O)C1 (configuration not stated) the results were Giardia FBPA inh 0%[12.9 µM].
For Nc1ccccc1SCC(=O)Nc1ccc2c(c1)OCCO2 the results were LmPK inh -6%, CHX counter 37*, TbPYK inhibitor -10%, Shiga toxin inh 87* and Sm TGR inh 10%.
Screening COc1ccccc1CN1CC(C(=O)N(C)Cc2nc(C)cs2)CCC1=O (configuration not stated) returned LmPK inh -6%, CHX counter 17*, TbPYK inhibitor -7%, Shiga toxin inh 39 and Sm TGR inh -17%.
For COC(CN(C)C(=O)c1ccc(CS(=O)(=O)c2ccccc2C)o1)OC the results were Giardia FBPA inh 3%, LmPK inh -1%, CHX counter 0, TbPYK inhibitor -6%, Shiga toxin inh -8 and Sm TGR inh 50µM*.
O=C(O)c1cccnc1Sc1ccc(Br)cc1 was read as Giardia FBPA inh 4%, LmPK inh -2%, CHX counter -2, TbPYK inhibitor 1%, Shiga toxin inh -6 and Sm TGR inh 11%.
CC(C)CCNC(=O)c1ccc(OC2CCN(S(=O)(=O)N(C)C)CC2)cc1 was read as Giardia FBPA inh 0%, LmPK inh 1%, CHX counter 40*, TbPYK inhibitor 3%, Shiga toxin inh 43 and Sm TGR inh 3%.
Screening N#Cc1cc(-c2ccccc2)oc1/N=C/c1ccccc1O returned Giardia FBPA inh -5%, LmPK inh -4%, CHX counter 29*, TbPYK inhibitor -4%, Shiga toxin inh 18 and Sm TGR inh inconclusive.
For CC(=O)c1ccc(N2CCN(CC(=O)Nc3ccccc3C(=O)NC3CC3)CC2)c(F)c1 the results were TbPYK inhibitor 3% and Sm TGR inh -32%.
Screening CCOC(=O)C1CCN(C(=O)CNC(=O)c2nn(-c3ccc(OC)cc3)c(=O)c3ccccc23)CC1 returned Giardia FBPA inh 10%, LmPK inh -1%, CHX counter 27*, TbPYK inhibitor -2%, Shiga toxin inh 28 and Sm TGR inh 1%.
Screening O=c1oc2ccccc2cc1-c1nc2ccccc2o1 returned LmPK inh inconclusive, CHX counter 38*, TbPYK inhibitor -5%, Shiga toxin inh 71* and Sm TGR inh 0%.
For COc1ccccc1NC(=O)COC(=O)c1ccc2c(=O)n3c(nc2c1)CCC3 the results were TbPYK inhibitor 2%.
For Cc1ccc(C(=O)Nc2sc(C)c(-c3ccccc3)c2C(N)=O)cc1[N+](=O)[O-] the results were Giardia FBPA inh 8%, LmPK inh 2%, CHX counter 62*, TbPYK inhibitor -11%, Shiga toxin inh 127* and Sm TGR inh 2%.
Screening O=C(NCCCn1cccn1)c1cc(COc2ccc(F)cc2Cl)on1 returned Giardia FBPA inh 3%, LmPK inh -2%, CHX counter 19*, TbPYK inhibitor -7%, Shiga toxin inh 22* and Sm TGR inh -1%.
For O=C(CSc1ccc(Cl)cc1)N/N=C/c1ccc([N+](=O)[O-])o1 the results were Giardia FBPA inh -25%, LmPK inh 11%, CHX counter 14*, TbPYK inhibitor -7%, Shiga toxin inh 19 and Sm TGR inh 5.6µM*.
